Laboratory results taken from PubChem BioAssay AID1159580 (chemical genetic matrix, 2015).
Where “and” joins values, the source holds several entries; their conditions need not be identical. Equal entries are not always repeated. About 2,000 (36%) of roughly 5,500 compounds were called active. About 18% were inconclusive and are not listed. Cut-off read from the data, not from the text of the source: active = normalized growth mostly below about 0.91 (no sharp cut-off); inconclusive = no clear call, values can overlap the other calls; inactive = mostly above about 0.92. Some of the results follow.

Experiment: chemical genetic growth profiling, strain panel (AID 1159580);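 note: tested at 20 µM; growth read once vehicle control cultures reached saturation at 30 °C; 1 = growth at the plate median or of vehicle wells; lower values mean less growth of the strain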
Conditions: growth OD

Measured: normalized growth

CCCC(C(=O)OCCN(CC)CC)(c1ccccc1)c1ccccc1
inactive: S. cerevisiae deletion strains, locus YJR075W, strain HOC1, active compounds read low 1 and 0.971 | S. cerevisiae deletion strains, locus YKL009W, strain mrt4, active compounds read low 0.982 | S. cerevisiae deletion strains, locus YKL068W, active compounds read low 0.995 | S. cerevisiae deletion strains, locus YKL085W, strain MDH1 (second series), active compounds read low 0.99 | S. cerevisiae deletion strains, locus YKL085W, strain MDH1, active compounds read low 0.99 | S. cerevisiae deletion strains, locus YKL160W, strain elf1, active compounds read low 0.982 | S. cerevisiae deletion strains, locus YKL190W, strain CNB1, active compounds read low 0.995 | S. cerevisiae deletion strains, locus YKR001C, strain vps1, active compounds read low 0.999 | S. cerevisiae deletion strains, locus YKR026C, strain gcn3, active compounds read low 1 | S. cerevisiae deletion strains, locus YKR091W, strain srl3, active compounds read low 1 | S. cerevisiae deletion strains, locus YLL001W, strain dnm1, active compounds read low 0.998 | S. cerevisiae deletion strains, locus YLL026W, active compounds read low 1.01 | S. cerevisiae deletion strains, locus YLL041C, strain sdh2, active compounds read low 1 | S. cerevisiae deletion strains, locus YLR027C, strain aat2, active compounds read low 1 | S. cerevisiae deletion strains, locus YLR039C, strain RIC1, active compounds read low 1.16 | S. cerevisiae deletion strains, locus YLR058C, strain SHM2, active compounds read low 1.01 | S. cerevisiae deletion strains, locus YLR102C, strain apc9, active compounds read low 0.994 | S. cerevisiae deletion strains, locus YLR113W, strain HOG1, active compounds read low 0.966 | S. cerevisiae deletion strains, locus YLR221C, strain rsa3, active compounds read low 0.991 | S. cerevisiae deletion strains, locus YLR258W, strain gsy2, active compounds read low 0.989 | S. cerevisiae deletion strains, locus YLR262C, strain YPT6 (second series), active compounds read low 1.12 | S. cerevisiae deletion strains, locus YLR262C, strain YPT6, active compounds read low 1.25 | S. cerevisiae deletion strains, locus YLR268W, strain sec22, active compounds read low 0.977 | S. cerevisiae deletion strains, locus YLR320W, strain mms22, active compounds read low 0.968 | S. cerevisiae deletion strains, locus YLR330W, strain CHS5, active compounds read low 1.01 | S. cerevisiae deletion strains, locus YLR342W, strain FKS1 (second series), active compounds read low 0.941 | S. cerevisiae deletion strains, locus YLR342W, strain FKS1, active compounds read low 0.999 | S. cerevisiae deletion strains, locus YLR357W, strain rsc2, active compounds read low 0.935 | S. cerevisiae deletion strains, locus YLR370C, strain arc18, active compounds read low 1 | S. cerevisiae deletion strains, locus YLR371W, strain rom2, active compounds read low 0.985 | S. cerevisiae deletion strains, locus YLR384C, strain iki3, active compounds read low 1.01 | S. cerevisiae deletion strains, locus YLR418C, strain cdc73, active compounds read low 0.883 | S. cerevisiae deletion strains, locus YML016C, strain PPZ1, active compounds read low 1.01 | S. cerevisiae deletion strains, locus YML032C, strain rad52, active compounds read low 0.989 | S. cerevisiae deletion strains, locus YML120C, strain ndi1, active compounds read low 0.989 | S. cerevisiae deletion strains, locus YML124C, strain tub3, active compounds read low 0.995 | S. cerevisiae deletion strains, locus YMR058W, strain fet3, active compounds read low 1 | S. cerevisiae deletion strains, locus YMR078C, strain ctf18, active compounds read low 0.99 | S. cerevisiae deletion strains, locus YMR125W, strain sto1, active compounds read low 1.01 | S. cerevisiae deletion strains, locus YMR129W, active compounds read low 0.983 | S. cerevisiae deletion strains, locus YMR205C, strain PFK2, active compounds read low 0.972 | S. cerevisiae deletion strains, locus YMR223W, strain ubp8, active compounds read low 0.967 | S. cerevisiae deletion strains, locus YMR231W, strain pep5, active compounds read low 1.01 | S. cerevisiae deletion strains, locus YMR263W, strain SAP30, active compounds read low 1 | S. cerevisiae deletion strains, locus YMR307W, strain GAS1, active compounds read low 1.03 | S. cerevisiae deletion strains, locus YNL067W, strain RPL9B, active compounds read low 0.996 | S. cerevisiae deletion strains, locus YNL071W, strain lat1, active compounds read low 0.957 | S. cerevisiae deletion strains, locus YNL128W, strain TEP1, active compounds read low 0.992 | S. cerevisiae deletion strains, locus YNL153C, strain GIM3, active compounds read low 1.02 and 1.01 | S. cerevisiae deletion strains, locus YNL183C, strain NPR1, active compounds read low 0.946 | S. cerevisiae deletion strains, locus YNL197C, strain WHI3, active compounds read low 1.01 | S. cerevisiae deletion strains, locus YNL209W, strain ssb2, active compounds read low 1.02 | S. cerevisiae deletion strains, locus YNL224C, strain SQS1, active compounds read low 1.02 | S. cerevisiae deletion strains, locus YNL233W, strain BNI4, active compounds read low 1.01 | S. cerevisiae deletion strains, locus YNL248C, strain rpa49, active compounds read low 0.989 | S. cerevisiae deletion strains, locus YNL250W, strain rad50, active compounds read low 0.981 | S. cerevisiae deletion strains, locus YNL271C, strain bni1, active compounds read low 0.994 | S. cerevisiae deletion strains, locus YNL298W, strain CLA4, active compounds read low 0.989 | S. cerevisiae deletion strains, locus YNL307C, strain MCK1, active compounds read low 0.983 | S. cerevisiae deletion strains, locus YNL322C, strain KRE1 (second series), active compounds read low 1.01 | S. cerevisiae deletion strains, locus YNL322C, strain KRE1, active compounds read low 0.985 | S. cerevisiae deletion strains, locus YNR049C, strain mso1, active compounds read low 1.01 | S. cerevisiae deletion strains, locus YNR052C, strain pop2, active compounds read low 0.986 | S. cerevisiae deletion strains, locus YOL006C, strain TOP1, active compounds read low 1.05 | S. cerevisiae deletion strains, locus YOL012C, strain htz1 0.951 | S. cerevisiae deletion strains, locus YOL147C, strain pex11, active compounds read low 0.995 | S. cerevisiae deletion strains, locus YOR001W, strain rrp6, active compounds read low 0.977 | S. cerevisiae deletion strains, locus YOR061W, strain CKA2, active compounds read low 1.01 | S. cerevisiae deletion strains, locus YOR069W, strain VPS5, active compounds read low 1 | S. cerevisiae deletion strains, locus YOR070C, strain gyp1, active compounds read low 1 | S. cerevisiae deletion strains, locus YOR080W, strain dia2, active compounds read low 0.993 | S. cerevisiae deletion strains, locus YOR083W, strain WHI5 (second series), active compounds read low 0.993 | S. cerevisiae deletion strains, locus YOR083W, strain WHI5, active compounds read low 0.983 | S. cerevisiae deletion strains, locus YOR106W, strain vam3, active compounds read low 0.979 | S. cerevisiae deletion strains, locus YOR136W, strain idh2, active compounds read low 0.993 | S. cerevisiae deletion strains, locus YOR144C, strain elg1, active compounds read low 0.989 | S. cerevisiae deletion strains, locus YOR184W, strain ser1, active compounds read low 0.99 | S. cerevisiae deletion strains, locus YOR231W, strain MKK1, active compounds read low 0.98 | S. cerevisiae deletion strains, locus YOR265W, strain rbl2, active compounds read low 1.01 | S. cerevisiae deletion strains, locus YOR270C, strain vph1, active compounds read low 0.942 | S. cerevisiae deletion strains, locus YOR290C, strain snf2, active compounds read low 0.998 | S. cerevisiae deletion strains, locus YOR316C, strain cot1, active compounds read low 1 | S. cerevisiae deletion strains, locus YPL051W, strain arl3, active compounds read low 0.972 | S. cerevisiae deletion strains, locus YPL055C, strain LGE1, active compounds read low 1.01 | S. cerevisiae deletion strains, locus YPL078C, strain atp4, active compounds read low 0.998 | S. cerevisiae deletion strains, locus YPL106C, strain sse1, active compounds read low 1.02 | S. cerevisiae deletion strains, locus YPL240C, strain hsp82, active compounds read low 0.998 | S. cerevisiae deletion strains, locus YPL241C, strain CIN2, active compounds read low 1 | S. cerevisiae deletion strains, locus YPL256C, strain CLN2, active compounds read low 0.994 | S. cerevisiae deletion strains, locus YPR119W, strain clb2, active compounds read low 0.996 | S. cerevisiae deletion strains, locus YPR141C, strain kar3, active compounds read low 0.996 | S. cerevisiae deletion strains, locus YPR163C, strain tif3, active compounds read low 0.995 | S. cerevisiae deletion strains, locus YPR167C, strain met16, active compounds read low 0.993 | S. cerevisiae deletion strains, strain wtn01, active compounds read low 0.974 | S. cerevisiae strains, strain wild type, active compounds read low 1.01
